PREPL inh: human PREPL enzyme inhibition. inhibition, % at 5.96 µM. AID 2751. 320,000 tested, 0.68% active. recombinant PREPL, fluorescence polarization activity-based probe
AI-2 QS mod: modulates the Vibrio harveyi AI-2 quorum sensing system | activity change, % at 7.5 µM | 300,000 tested, 0.4% active | Vibrio harveyi JMH597 AI-2 luminescence/OD600 ratio, 9 h; hits give low values; strain lacks LuxN and CqsS sensors; 0 = neutral-control median; in the data active = activity change below about -75%, passing the limit was not always enough; inconclusive = no clear call, values can overlap the other calls;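 note: luminescence divided by OD600 gain over 9 h not by final OD600 alone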
ALR inh: human ALR oxidase inhibition via reduced H2O2; P55789; purified ALR, DTT oxidation, H2O2 HRP-luminol luminescence; 290,000 tested, 3.8% active; inhibition, % (concentration not given with the values);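 active = mean replicate inhibition above about 79%, with every replicate also reaching it, limit read from the data; inconclusive = only one of the two criteria met; inactive = mean below limit and not every replicate reaching it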
CHT block: inhibits the human high affinity choline transporter; CHT-expressing cells, membrane potential dye, choline response; hits give low values; B-score at 10 µM; Q9GZV3; 310,000 tested, 0.86% active;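 active = B-score over 3 SD under the library average, and starting fluorescence ratio not unusually high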;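 note: choline stimulus applied at its EC90 after an EC20 pre-addition; B-score computed on integrated fluorescence ratio after choline addition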
Target sequence (Q9GZV3 whole entry, looked up): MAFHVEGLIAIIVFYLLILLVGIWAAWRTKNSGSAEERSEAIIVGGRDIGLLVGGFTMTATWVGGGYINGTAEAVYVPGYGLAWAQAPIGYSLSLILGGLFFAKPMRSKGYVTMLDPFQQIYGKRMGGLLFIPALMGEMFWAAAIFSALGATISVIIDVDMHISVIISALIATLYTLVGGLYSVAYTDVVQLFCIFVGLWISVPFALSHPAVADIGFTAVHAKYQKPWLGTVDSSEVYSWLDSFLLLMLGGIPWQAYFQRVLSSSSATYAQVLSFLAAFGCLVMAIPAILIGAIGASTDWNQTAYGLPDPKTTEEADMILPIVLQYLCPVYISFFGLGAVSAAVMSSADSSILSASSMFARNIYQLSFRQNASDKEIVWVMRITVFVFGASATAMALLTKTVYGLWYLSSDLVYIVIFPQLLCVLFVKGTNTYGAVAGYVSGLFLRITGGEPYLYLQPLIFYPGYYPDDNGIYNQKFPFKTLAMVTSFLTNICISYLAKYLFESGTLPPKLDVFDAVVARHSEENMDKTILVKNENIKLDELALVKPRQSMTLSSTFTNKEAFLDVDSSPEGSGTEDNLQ
CHT PAM: human CHT allosteric activation | Q9GZV3 | CHT-expressing cells, membrane potential dye, choline EC20; hits give high values; LV-AA mutant CHT in HEK293 cells | B-score at 10 µM | 310,000 tested, 0.49% active | AID 488977;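 active = initial fluorescence not abnormally high and integrated response B-score, plate-corrected, over 3 SD above library mean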
PREPL inh cf: confirmation of human PREPL enzyme inhibitors; AID 2803; inhibition, % at 5.96 µM; shares compounds with PREPL inh; 2,000 tested, 67% active; recombinant PREPL, fluorescence polarization activity probe
Hits are given with their value; i = inactive; ? = inconclusive; nt = no result shown. This is a sample that favours compounds with a hit; in the whole collection about 5% have one here. Cut-off read from the data, not from the text of the source, unless noted: active = inhibition above about 43%; inactive = the rest.

SMILES	PREPL inh	AI-2 QS mod	ALR inh	CHT block	CHT PAM	PREPL inh cf
CCOc1ccc(OCC)c(NC(=O)CN2CCN(CC(=O)NC(C)C)CC2)c1	i	i	i	i	i	nt
CCN(CC1CCCO1)C(=O)c1cc(COc2cc(C)c(Cl)c(C)c2)on1 (stereo unspecified)	nt	i	nt	nt	nt	nt
O=C(NCc1ccco1)c1ccc(F)c(S(=O)(=O)N2CCCCC2)c1	61.0	i	i	i	i	i
CCOC(=O)C1=C(COC(=O)CCc2ccc(CC)cc2)NC(=O)NC1C (stereo unspecified)	i	nt	i	nt	nt	nt
CCc1cc(=O)oc2c(C)c(OC(C)C(=O)NC3CC(C)(C)NC(C)(C)C3)ccc12 (stereo unspecified)	49	i	i	i	i	i
C=CC(C)(C)O[C@@H]1O[C@H](CO)[C@@H](O)[C@H](O)[C@H]1O	i	nt	i	nt	nt	nt
COc1ccc(CC2(CO)CCN(S(=O)(=O)c3cccc4cccnc34)CC2)cc1	51	i	i	i	i	i
CC(C)Cn1c(SCC(=O)Nc2ccc3[nH]c(=O)[nH]c3c2)nc2ccccc2c1=O	i	i	i	i	i	nt
CCc1ccc(NC(=S)Nc2ccc3cn[nH]c3c2)cc1	i	i	i	i	i	nt
O=c1c2ccccc2sc2ccc(NCCCN3CCOCC3)cc12	45	i	i	i	i	i
O=C(Cc1ccc(Cl)cc1)Nc1ccc(N2CCN(C(=O)c3ccco3)CC2)cc1	47	i	i	i	i	53
CC(C)[C@H](CN1CCC[C@H]1CN1C(N)=NC[C@@H]1Cc1ccccc1)N1C[C@@H](Cc2ccccc2)N(CCc2ccc(Cl)c(Cl)c2)C1=N	53	nt	i	nt	nt	53
CCOCCCNC(=O)CCCn1nc(C)n2c(cc3sccc32)c1=O	i	i	nt	i	i	nt
Cc1noc(C)c1S(=O)(=O)NCCCN1CCN(Cc2ccccc2)CC1	i	i	i	i	i	nt
CC1CCCN(S(=O)(=O)c2cccc(-c3cn4cccnc4n3)c2)C1 (stereo unspecified)	i	i	i	i	i	nt
CC(NC(=O)c1cccs1)c1nnc(SCc2ccc(Cl)cc2Cl)n1C (stereo unspecified)	43	i	i	i	i	i
CC1(C)C(=O)Nc2ccccc2N1C(=O)COC(=O)Cc1ccc(Cl)c(Cl)c1	47	nt	i	nt	nt	i
O=[N+]([O-])c1ccc(O)c2ncccc12	i	?	nt	i	i	nt
COc1ccc(CCNC(=O)c2c(Cl)ccc(Cl)c2OC)cc1OC	i	nt	i	i	i	nt
CCCCN1C(=N)N([C@@H](CCC)CN2CCC[C@H]2CN2C(N)=NC[C@@H]2Cc2ccccc2)C[C@H]1Cc1ccccc1	45	nt	i	nt	nt	45
COc1ccc(CC2(CO)CCN(CC3=Cc4cc(Cl)ccc4OC3)CC2)cc1	i	i	i	i	i	nt
CCc1c(C)nc2cc(-c3ccc(OC)c(OC)c3)nn2c1N1CCCC1	45	i	i	i	i	i
Cc1ccc(C)c(S(=O)(=O)N2CCN(C(=O)CCCc3c[nH]c4ccccc34)CC2)c1	47	i	i	i	i	i
CCOc1ccc2ncc(S(=O)(=O)c3ccccc3)c(N3CCC4(CC3)OCCO4)c2c1	i	i	i	i	i	nt
CC(C)(C)n1cnc2cc(NCc3ccc(Br)cc3)ccc21	54	i	i	i	i	63
CC(=O)c1cccc(NC(=O)CSc2nc(=O)n(CCN3CCOCC3)c3c2CCCC3)c1	i	i	i	i	i	nt
O=C(CSc1nc2ncccc2[nH]1)NCCc1ccccc1	i	i	i	i	i	nt
O=C(CSc1cccc(C(F)(F)F)c1)Nc1ccc(N2CCOCC2)cc1	47	nt	i	nt	nt	55
Oc1cccc(Nc2ncnc3ccccc23)c1	i	i	i	i	i	nt
